Test results taken from PubChem BioAssay (NCI).
About 79,000 compounds went through this panel and 15% of them were active in at least one assay; those are over-represented in the sample as a whole. A number with no mark means an inactive call. Activity calls are given as the source filed them. Rule as the data show it: active = growth inhibition above about 70%; inactive = the rest.

Columns and labels:
[1] = NCI Yeast Anticancer Drug Screen. Data for the rad50 strain (AID 155);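 also: 0% = growth of vehicle-only cultures of the same strain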; settings: S. cerevisiae rad50 strain growth inhibition, active compounds read high
Method in brief: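 Cells are treated with compound, grown, and their growth is then scored against vehicle-only cultures of the same repair-deficient yeast strain.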

[2] = NCI Yeast Anticancer Drug Screen. Data for the mec2-1 strain (AID 157); settings: S. cerevisiae mec2-1 strain, active compounds read high
Method in brief: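 Using mec2-1 yeast: add compound, measure growth, express inhibition versus vehicle-treated cultures.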

[3] = NCI Yeast Anticancer Drug Screen. Data for the sgs1 mgt1 strain (AID 161);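 also: 0% = growth of cultures given vehicle only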; settings: S. cerevisiae sgs1 mgt1 strain, active compounds read high
Method in brief: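 Growth of a repair-deficient yeast mutant was monitored after compound treatment and expressed as inhibition relative to vehicle-treated cultures.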

[4] = NCI Yeast Anticancer Drug Screen. Data for the cln2 rad14 strain (AID 165);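 also: 0% = growth equal to vehicle treated cultures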; settings: S. cerevisiae cln2 rad14 strain, active compounds read high
Method in brief: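 Yeast strain cln2 rad14, bearing defects in cell cycle control and DNA repair, serves as the test system; values reflect growth inhibition compared with vehicle.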

[5] = NCI Yeast Anticancer Drug Screen. Data for the bub3 strain (AID 167); settings: S. cerevisiae bub3 mutant strain, active compounds read high
Method in brief: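 Part of a panel of yeast mutants defective in DNA damage repair or cell cycle regulation. Each strain is grown with compound, and inhibition is calculated relative to solvent-treated cultures.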

[6] = NCI Yeast Anticancer Drug Screen. Data for the mlh1 rad18 strain (AID 175); settings: S. cerevisiae mlh1 rad18 strain growth inhibition, active compounds read high
Method in brief: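 Steps: expose repair-defective yeast to compound; measure growth; express inhibition against vehicle-treated controls.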

[7] = at 5.0 µM (retest, dose inferred, filed as 0.5)
[8] = at 50.0 µM (retest, dose inferred, filed as 5.0)

| Structure (SMILES) | growth inhibition [1, 7] | growth inhibition [1, 8] | growth inhibition ([1]; at 50.0 µM) | growth inhibition [2, 7] | growth inhibition [2, 8] | growth inhibition ([2]; at 50.0 µM) | growth inhibition [3, 7] | growth inhibition [3, 8] | growth inhibition ([3]; at 50.0 µM) | growth inhibition [4, 7] | growth inhibition [4, 8] | growth inhibition ([4]; at 50.0 µM) | growth inhibition [5, 7] | growth inhibition [5, 8] | growth inhibition ([5]; at 50.0 µM) | growth inhibition [6, 7] | growth inhibition [6, 8] | growth inhibition ([6]; at 50.0 µM) |
| --- | --- | --- | --- | --- | --- | --- | --- | --- | --- | --- | --- | --- | --- | --- | --- | --- | --- | --- |
| O=C(CCCN1CCN2Cc3[nH]c4ccccc4c3CC2C1)c1ccc(F)cc1 (stereo not given) | 5% | 58% | 98.8% (active) | 7% | 73% (active) | 98.7% (active) | 20% | 92% (active) | 66.8% | 2% | 59% | 95.6% (active) | 4% | 60% | 92.1% (active) | 37% | 88% (active) | 99.3% (active) |
| c1ccc2c(c1)C[N+]1(CCCCCCC1)C2 | 19% | 51% | 74.2% (active) | 6% | 64% | 72.7% (active) | -2% | 77% (active) | 69.9% | -14% | 25% | 53.6% | -3% | 36% | 58.9% | 6% | 88% (active) | 65.8% |
| O=C(C=P(c1ccccc1)(c1ccccc1)c1ccccc1)c1ccccc1-c1ccccc1C(=O)C=P(c1ccccc1)(c1ccccc1)c1ccccc1 | 98% (active) | 92% (active) | 87.9% (active) | 99% (active) | 92% (active) | 90.8% (active) | 99% (active) | 87% (active) | 90.5% (active) | 97% (active) | 93% (active) | 88.5% (active) | 99% (active) | 93% (active) | 88.2% (active) | 95% (active) | 88% (active) | 90.4% (active) |
| C/C(CCn1[nH]c(=O)ccc1=O)=N\NS(=O)(=O)c1ccc(C)cc1 | -3% | -3% | -4.05% | 4% | 15% | 4.6% | 0% | -11% | 12.6% | 11% | 29% | -6.7% | -1% | 6% | -5.15% | -8% | 11% | -10.3% |
| ClCC1CSC2(CCCCC2)O1 (stereo not given) | 16% | 3% | 21.5% | 10% | -16% | 20.9% | 7% | -8% | 27.1% | 15% | 32% | 13.7% | -13% | -9% | 31.6% | -17% | -23% | 27.5% |
| CC(C)(C)c1cc(Nc2ccc([N+](=O)[O-])cc2[N+](=O)[O-])cc(C(C)(C)C)c1O | 4% | 99% (active) | -14.9% | 7% | 100% (active) | 14.3% | 6% | 99% (active) | 10.4% | -1% | 99% (active) | -45.6% | 8% | 99% (active) | -0.9% | -1% | 99% (active) | 8.45% |
| Cc1c[nH]c2c(O)cc3c(c12)[C@H](CCl)CN3C(=O)c1cc2cc(NC(=O)Nc3ccc4[nH]c(C(=O)N5C[C@@H](CCl)c6c5cc(O)c5[nH]cc(C)c65)cc4c3)ccc2[nH]1 | 38% | 70% (active) | 17.4% | 30% | 63% | 33.6% | 33% | 64% | -12.9% | 14% | 34% | -3.3% | 34% | 56% | -0.05% | 78% (active) | 86% (active) | 3.2% |
| CN(C)C(=S)/N=c1\ssc(=S)n1C | 2% | 0% | 86.7% (active) | 2% | 4% | 27.4% | 2% | -1% | 90.7% (active) | 1% | 4% | 72.1% (active) | -1% | -1% | 87.8% (active) | 0% | 6% | 84.8% (active) |
| Cn1c2c(c3ccccc31)CCN(CCCN1CCN(c3cccc(Cl)c3)CC1)C2=O | 32% | 32% | 79.2% (active) | 7% | 7% | 54.1% | 22% | 22% | 78.7% (active) | 11% | 11% | 73.8% (active) | 2% | 2% | 80% (active) | 25% | 25% | 71% (active) |
| Cc1csc2c1C(=O)c1ccsc1C2=O | 54% | 97% (active) | 88.8% (active) | 50% | 99% (active) | 91.5% (active) | 72% (active) | 99% (active) | 92.2% (active) | 31% | 98% (active) | 90.8% (active) | 86% (active) | 98% (active) | 91.5% (active) | 65% | 99% (active) | 91.1% (active) |
| CCCCc1c2c(nc3c1CCCC3O)/C(=C/c1ccccc1)CCC2 (stereo not given) | 0% | 42% | 50.8% | 0% | 47% | 53.9% | -2% | 67% | 49.9% | -3% | 30% | 59.9% | 3% | 89% (active) | 83.7% (active) | 1% | 71% (active) | 80.3% (active) |
| O=c1ccc2c(COc3ccc(Cl)cc3Cl)c3ccc(O)cc3oc-2c1 | -4% | 15% | 78.5% (active) | -3% | -1% | 45.8% | -2% | 12% | 73.9% (active) | 9% | 12% | 26.7% | -4% | 1% | 25.1% | -6% | 4% | 60.1% |
| Cc1nc(C(N)=S)sc1/C(CC(=O)C(=O)Nc1cccc2ccc(O)cc12)=N\NC(=O)c1ccncc1 | 25% | 31% | 21.8% | 16% | 18% | 7.5% | 9% | 28% | -4.85% | 14% | 33% | -10.8% | 32% | 29% | 13.1% | 14% | 35% | 16.4% |
| CCCCCCCCCCCCCCCCC#N | -6% | -8% | 50.4% | -2% | -4% | -7.4% | 0% | -4% | 52.1% | 2% | 0% | 16.2% | -3% | -9% | 52.2% | -5% | -5% | 24.1% |
| CCOC(=O)c1c(N)sc2c1CCCCC2 | -160% | -118% | 47% | -51% | -25% | 45.4% | -63% | 1% | 52% | -53% | -52% | 27.6% | -71% | -42% | 50.4% | -142% | -88% | 61.1% |
| CC1(C)c2ccccc2Cc2cc3ccccc3nc21 | 0% | 98% (active) | 97.8% (active) | -4% | 99% (active) | 93% (active) | -5% | 97% (active) | 90.2% (active) | 1% | 95% (active) | 25.2% | -3% | 98% (active) | 94% (active) | -1% | 98% (active) | 83.2% (active) |
| COc1ccc2nc(-c3ccc(Cl)cc3)[nH]c2c1 | 1% | 88% (active) | 72.7% (active) | -5% | 91% (active) | 74.9% (active) | -3% | 90% (active) | 80.5% (active) | -8% | 47% | -4% | 3% | 90% (active) | 94.2% (active) | -4% | 78% (active) | 60.3% |
| CC1(C)CC(=O)C(/C=N/c2nc(-c3cccc([N+](=O)[O-])c3)cs2)=C(O)C1 | 17% | 99% (active) | 99% (active) | 15% | 99% (active) | 99% (active) | 5% | 99% (active) | 99% (active) | -7% | 99% (active) | 98.5% (active) | 20% | 99% (active) | 99.1% (active) | 14% | 99% (active) | 99% (active) |
| COc1ccc2ccc3c(c2c1)CCC(C(=O)O)C3CC(=O)O (stereo not given) | -9% | 9% | 41.9% | -17% | 0% | 97.5% (active) | -11% | 12% | 43.6% | 0% | 27% | 93.8% (active) | -11% | 26% | 77.2% (active) | -30% | 35% | 84% (active) |
| O=c1c2cc(Br)ccc2ncn1COCc1ccccc1 | 21% | 20% | 7.3% | 11% | 11% | -4.1% | 21% | 19% | 87.2% (active) | 24% | -12% | 54% | 15% | -21% | 83.5% (active) | 27% | 24% | 43.3% |
